# Measured values reported in paper PMC11006913.
# Changes are numbered by the printed parent chain.
# Columns and labels:
# Assay in all cases: PBM; 200 nM protein, PBS
# Settings in all cases: dsDNA, one strand shown
# [1] = biological target: T1, VENTX (Homo sapiens, UniProt O95231 78-163, R121Q)
# T1 sequence: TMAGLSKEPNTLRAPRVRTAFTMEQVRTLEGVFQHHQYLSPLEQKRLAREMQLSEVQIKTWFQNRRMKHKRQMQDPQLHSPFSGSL
# [2] = biological target: T2, VENTX (Homo sapiens, UniProt O95231 78-163)
# T2 sequence: T1 sequence with Q44R
# [3] = biological target: T3, VENTX (Homo sapiens, UniProt O95231 78-163, Y115F)
# T3 sequence: T1 sequence with Y38F, Q44R
# [4] = biological target: ALX4 (Homo sapiens, UniProt Q9H161 200-286)
# Chain of ALX4 (Homo sapiens, UniProt Q9H161 200-286) (Q9H161 200-286): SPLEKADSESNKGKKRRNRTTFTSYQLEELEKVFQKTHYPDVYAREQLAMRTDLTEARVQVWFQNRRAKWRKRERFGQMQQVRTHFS
# [5] = biological target: ALX4 (Homo sapiens, UniProt Q9H161 200-286, Q225E)
# Chain of ALX4 (Homo sapiens, UniProt Q9H161 200-286, Q225E) (Q9H161 200-286 Q225E): as the sequence (Q9H161 200-286) above, with Q26E counted along it
# [6] = biological target: T4, PAX4 (Homo sapiens, UniProt O43316 9-242, R200K)
# T4 sequence: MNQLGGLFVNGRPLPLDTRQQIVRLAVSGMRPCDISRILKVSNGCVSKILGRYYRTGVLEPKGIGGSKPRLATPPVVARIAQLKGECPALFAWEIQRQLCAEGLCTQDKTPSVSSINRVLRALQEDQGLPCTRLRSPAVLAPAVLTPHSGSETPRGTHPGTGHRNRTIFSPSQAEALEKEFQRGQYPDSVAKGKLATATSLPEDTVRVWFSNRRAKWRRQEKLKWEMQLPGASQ
# [7] = biological target: T5, PAX4 (Homo sapiens, UniProt O43316 9-242)
# T5 sequence: T4 sequence with K192R
# [8] = biological target: MSX2 (Homo sapiens, UniProt P35548 130-214, R199I)
# Chain of MSX2 (Homo sapiens, UniProt P35548 130-214, R199I) (P35548 130-214 R199I): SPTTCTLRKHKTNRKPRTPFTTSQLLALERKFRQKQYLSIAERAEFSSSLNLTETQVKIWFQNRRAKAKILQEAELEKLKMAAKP
# [9] = biological target: T6, PAX4 (Homo sapiens, UniProt O43316 9-242, R200Q)
# T6 sequence: T4 sequence with K192Q
# [10] = biological target: T7, PAX4 (Homo sapiens, UniProt O43316 9-242, F177V)
# T7 sequence: T4 sequence with F169V, K192R
# [11] = biological target: MSX2 (Homo sapiens, UniProt P35548 130-214)
# Chain of MSX2 (Homo sapiens, UniProt P35548 130-214) (P35548 130-214): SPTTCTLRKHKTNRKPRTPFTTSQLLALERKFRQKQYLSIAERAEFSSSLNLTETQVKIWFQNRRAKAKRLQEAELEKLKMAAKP
# [12] = biological target: T8, PAX4 (Homo sapiens, UniProt O43316 9-242, F177Y)
# T8 sequence: T4 sequence with F169Y, K192R
# [13] = biological target: MSX2 (Homo sapiens, UniProt P35548 130-214, F161Y)
# Chain of MSX2 (Homo sapiens, UniProt P35548 130-214, F161Y) (P35548 130-214 F161Y): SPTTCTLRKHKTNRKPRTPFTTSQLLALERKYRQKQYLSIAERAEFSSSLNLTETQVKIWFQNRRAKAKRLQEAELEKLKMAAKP
# [14] = biological target: T9, PAX4 (Homo sapiens, UniProt O43316 9-242, R227W)
# T9 sequence: T4 sequence with K192R, R219W
# [15] = biological target: HOXA7 (Homo sapiens, UniProt P31268 116-202)
# Chain of HOXA7 (Homo sapiens, UniProt P31268 116-202) (P31268 116-202): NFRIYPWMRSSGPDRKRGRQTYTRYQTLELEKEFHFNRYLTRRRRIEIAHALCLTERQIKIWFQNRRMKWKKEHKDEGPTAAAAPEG
# [16] = biological target: HOXB6 (Homo sapiens, UniProt P17509 132-218, K202E)
# Chain of HOXB6 (Homo sapiens, UniProt P17509 132-218, K202E) (P17509 132-218 K202E): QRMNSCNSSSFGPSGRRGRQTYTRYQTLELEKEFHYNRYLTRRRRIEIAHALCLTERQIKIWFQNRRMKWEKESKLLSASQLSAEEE
# [17] = biological target: HOXA7 (Homo sapiens, UniProt P31268 116-202, W177C)
# Chain of HOXA7 (Homo sapiens, UniProt P31268 116-202, W177C) (P31268 116-202 W177C): as the sequence (P31268 116-202) above, with W62C counted along it
# [18] = biological target: HOXB6 (Homo sapiens, UniProt P17509 132-218)
# Chain of HOXB6 (Homo sapiens, UniProt P17509 132-218) (P17509 132-218): as the sequence (P17509 132-218 K202E) above, with E71K counted along it
sequence,measurement,setting,value
GCCGGCAC,binding signal,[1],"7.98 upbm affinity estimate (log intensity, higher = more binding, comparable within an allelic series)"
same,binding signal,[2],"7.91 upbm affinity estimate (log intensity, higher = more binding, comparable within an allelic series)"
same,binding signal,[3],"7.98 upbm affinity estimate (log intensity, higher = more binding, comparable within an allelic series)"
CGTCGACG,binding signal,[1],"7.98 upbm affinity estimate (log intensity, higher = more binding, comparable within an allelic series)"
same,binding signal,[2],"7.91 upbm affinity estimate (log intensity, higher = more binding, comparable within an allelic series)"
same,binding signal,[4],"7.89 upbm affinity estimate (log intensity, higher = more binding, comparable within an allelic series)"
same,binding signal,[3],"8.1 upbm affinity estimate (log intensity, higher = more binding, comparable within an allelic series)"
same,binding signal,[5],"7.93 upbm affinity estimate (log intensity, higher = more binding, comparable within an allelic series)"
GAAGCCGC,binding signal,[1],"8.12 upbm affinity estimate (log intensity, higher = more binding, comparable within an allelic series)"
same,binding signal,[2],"8.07 upbm affinity estimate (log intensity, higher = more binding, comparable within an allelic series)"
same,binding signal,[4],"8.19 upbm affinity estimate (log intensity, higher = more binding, comparable within an allelic series)"
same,binding signal,[6],"9.31 upbm affinity estimate (log intensity, higher = more binding, comparable within an allelic series)"
same,binding signal,[3],"8.31 upbm affinity estimate (log intensity, higher = more binding, comparable within an allelic series)"
same,binding signal,[7],"9.25 upbm affinity estimate (log intensity, higher = more binding, comparable within an allelic series)"
same,binding signal,[5],"8.07 upbm affinity estimate (log intensity, higher = more binding, comparable within an allelic series)"
same,binding signal,[8],"9.54 upbm affinity estimate (log intensity, higher = more binding, comparable within an allelic series)"
same,binding signal,[9],"9.31 upbm affinity estimate (log intensity, higher = more binding, comparable within an allelic series)"
same,binding signal,[10],"9.32 upbm affinity estimate (log intensity, higher = more binding, comparable within an allelic series)"
same,binding signal,[11],"9.58 upbm affinity estimate (log intensity, higher = more binding, comparable within an allelic series)"
same,binding signal,[12],"9.18 upbm affinity estimate (log intensity, higher = more binding, comparable within an allelic series)"
same,binding signal,[13],"9.63 upbm affinity estimate (log intensity, higher = more binding, comparable within an allelic series)"
same,binding signal,[14],"9.34 upbm affinity estimate (log intensity, higher = more binding, comparable within an allelic series)"
CCCATTAC,binding signal,[1],"11.4 upbm affinity estimate (log intensity, higher = more binding, comparable within an allelic series)"
same,binding signal,[2],"12.4 upbm affinity estimate (log intensity, higher = more binding, comparable within an allelic series)"
same,binding signal,[3],"11.2 upbm affinity estimate (log intensity, higher = more binding, comparable within an allelic series)"
TACATATA,binding signal,[1],"9.51 upbm affinity estimate (log intensity, higher = more binding, comparable within an allelic series)"
same,binding signal,[2],"9.59 upbm affinity estimate (log intensity, higher = more binding, comparable within an allelic series)"
same,binding signal,[3],"9.49 upbm affinity estimate (log intensity, higher = more binding, comparable within an allelic series)"
ACCCATTA,binding signal,[1],"12.1 upbm affinity estimate (log intensity, higher = more binding, comparable within an allelic series)"
same,binding signal,[2],"12.9 upbm affinity estimate (log intensity, higher = more binding, comparable within an allelic series)"
same,binding signal,[15],"11.2 upbm affinity estimate (log intensity, higher = more binding, comparable within an allelic series)"
same,binding signal,[3],"11.7 upbm affinity estimate (log intensity, higher = more binding, comparable within an allelic series)"
same,binding signal,[16],"9.84 upbm affinity estimate (log intensity, higher = more binding, comparable within an allelic series)"
same,binding signal,[17],"8.76 upbm affinity estimate (log intensity, higher = more binding, comparable within an allelic series)"
same,binding signal,[18],"11.8 upbm affinity estimate (log intensity, higher = more binding, comparable within an allelic series)"
